# Records with an inconclusive call do not appear. Active and inactive are the calls of the source. Rule for the calls, unless noted: active = hit-call score of the fitted dose curve at least 0.9, where 1 is the maximum; inconclusive = response in the unintended direction; inactive = score below 0.9.
# Tests used:
# [1] = molecular target: Nucleoli Translocation, AR (gene 367) (UniProt P10275); test: UPITT_HCI_U2OS_AR_TIF2_Nucleoli_Antagonist: University of Pittsburgh U2OS Androgen Receptor-Transcriptional Intermediary Factor 2 (AR-TIF2) Antagonism High Content Imaging Assay for Nucleoli Translocation (AID 2283997)
# Summary of the method: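 Antagonism is read as loss of nucleolar AR-RFP signal relative to DHT, imaged in U2OS cells also carrying GFP-TIF2. Compounds screened at 20 uM final, 0.2% DMSO; primary actives retested in triplicate.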
# [2] = molecular target: Nucleoli Translocation, AR (gene 367) (UniProt P10275); test: UPITT_HCI_U2OS_AR_TIF2_Nucleoli_Agonist: University of Pittsburgh U2OS Androgen Receptor-Transcriptional Intermediary Factor 2 (AR-TIF2) Agonism High Content Imaging Assay for Nucleoli Translocation (AID 2283998)
# Summary of the method: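 Cells express human AR fused to red fluorescent protein and TIF2 fused to GFP. Red fluorescence in the nucleolar region was quantified by high-content imaging and fitted as gain-of-signal against a DMSO baseline. Compounds were tested at 0.195 to 50 uM final (0.5% DMSO).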
# [3] = molecular target: Ratio of Nucleoli Translocation and Cytoplasm, AR (gene 367) (UniProt P10275); test: UPITT_HCI_U2OS_AR_TIF2_Nucleoli_Cytoplasm_Ratio_Antagonist: University of Pittsburgh U2OS Androgen Receptor-Transcriptional Intermediary Factor 2 (AR-TIF2) Antagonism High Content Imaging Assay for Ratio of Nucleoli Translocation and Cytoplasm (AID 2283999);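 note: antagonists lower the DHT-driven ratio of nucleolar to cytoplasmic red signal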
# Summary of the method: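 High-content imaging of red fluorescence ratio, nucleoli versus cytoplasm, in U2OS expressing AR-RFP and TIF2-GFP, fitted relative to DHT. Compounds tested once at 20 uM final, then 0.195 to 50 uM final in serial dilution.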
# [4] = molecular target: Ratio of Nucleoli Translocation and Cytoplasm, AR (gene 367) (UniProt P10275); test: UPITT_HCI_U2OS_AR_TIF2_Nucleoli_Cytoplasm_Ratio_Agonist: University of Pittsburgh U2OS Androgen Receptor-Transcriptional Intermediary Factor 2 (AR-TIF2) Agonism High Content Imaging Assay for Ratio of Nucleoli Translocation and Cytoplasm (AID 2284000);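 note: hits raise the red nucleolar to cytoplasm ratio above vehicle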
# Summary of the method: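 Compounds tested at 20 uM final in primary screen (0.2% DMSO) and 0.195-50 uM final in dose-response (0.5% DMSO). Imaging of human U2OS cells bearing RFP-AR and GFP-TIF2; endpoint is nucleoli/cytoplasm red signal ratio, positive direction relative to DMSO.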
# DIO1 (gene 1733) = test: CCTE_GLTED_hDIO1: CCTE's human Deiodinase 1 (DIO1) Inhibition Assay, Great Lakes Toxicology and Ecology Division (GLTED) Lab (AID 2283987);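 note: isolated human DIO1 enzyme in a cell-free setup rather than cells; enzyme activity read as free iodide liberated from substrate via Sandell-Kolthoff colorimetry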
# Summary of the method: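 Cell-free human DIO1 enzyme was incubated with test chemical for 3 h, and iodide released from substrate was measured by Sandell-Kolthoff absorbance. Loss of signal versus DMSO baseline indicated inhibition; plates were run in triplicate.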
# THRA (gene 7067) = THRA (gene 7067) (UniProt P10827); test: TOX21_TRA_COA_Agonist_Followup_ratio: Tox21 Thyroid Hormone Receptor alpha Agonism through Coactivator Recruitment Follow-Up Assay, Ratio (AID 2283948; active = hit-call score of the fitted dose curve at least 0.9, where 1 is the maximum; inactive = score below 0.9)
# Summary of the method: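 Read-out is the 520/495 nm emission ratio (ex 340 nm), scaled between DMSO-only wells as 0% and T3 wells as 100%. It reflects fluorescein-SRC-2 peptide recruitment to GST-TRα LBD detected via terbium anti-GST antibody.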
# THRB (gene 7068) = THRB (gene 7068) (UniProt P10828); test: TOX21_TRB_COA_Agonist_Followup_ratio: Tox21 Thyroid Hormone Receptor beta Agonism through Coactivator Recruitment Follow-Up Assay, Ratio (AID 2283963; active = hit-call score of the fitted dose curve at least 0.9, where 1 is the maximum; inactive = score below 0.9)
# Summary of the method: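 First, the GST-fused TRβ ligand-binding domain (5.0 nM) was incubated with test compound in 0.10% BSA. Next, fluorescein-tagged SRC-2 peptide (200 nM) and terbium anti-GST antibody (2 nM) were added. Finally, TR-FRET emission ratios were normalized against DMSO and T3 controls.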
# [5] = TOX21_TR_RXR_BLA_Agonist_Followup_viability: Viability Assessment in the Tox21 Thyroid Hormone Receptor beta Retinoid X Receptor alpha (RXRa) Agonism Beta-lactamase (BLA) Follow-Up Assay (AID 2283970)
# Summary of the method: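 CellTiter-Glo ATP luciferase read-out of cell viability, multiplexed with the beta-lactamase reporter run. RXRa-bla HEK293T cells in charcoal-stripped serum medium were exposed 16 h at 37C; data fitted both directions relative to DMSO.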
# [6] = TOX21_PR_LUC_Followup_Agonist_viability: Viability Assessment in the Tox21 HEK293 Progesterone Receptor (PR) Agonism Luciferase Follow-Up Assay (AID 2283941);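 note: loss of signal means cytotoxicity so actives lower viability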
# Summary of the method: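 Cytotoxicity counter-readout in the PR-A luciferase reporter line HEK293, with 16 h compound exposure at 37C after cells were cultured in charcoal-stripped serum. Cellular ATP quantified by CellTiter-Glo luminescence.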
# [7] = molecular target: Retinoic acid receptor RXR-alpha (Homo sapiens) (UniProt P19793); test: TOX21_TR_RXR_BLA_Agonist_Followup_ratio: Tox21 Thyroid Hormone Receptor beta Retinoid X Receptor alpha (RXRa) Agonism Beta-lactamase (BLA) Follow-Up Assay, Ratio (AID 2283968)
# Summary of the method: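 Agonist mode: compounds given to RXRa-bla HEK293T cells at 11 concentrations, triplicate, 16 h at 37C/5% CO2. Readout is the 460:530 nm blue/green ratio after 2 h substrate loading at room temperature; DMSO baseline, 9-cis retinoic acid control.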
# Sequence of Ratio of Nucleoli Translocation and Cytoplasm, AR (gene 367) (P10275 whole entry, looked up): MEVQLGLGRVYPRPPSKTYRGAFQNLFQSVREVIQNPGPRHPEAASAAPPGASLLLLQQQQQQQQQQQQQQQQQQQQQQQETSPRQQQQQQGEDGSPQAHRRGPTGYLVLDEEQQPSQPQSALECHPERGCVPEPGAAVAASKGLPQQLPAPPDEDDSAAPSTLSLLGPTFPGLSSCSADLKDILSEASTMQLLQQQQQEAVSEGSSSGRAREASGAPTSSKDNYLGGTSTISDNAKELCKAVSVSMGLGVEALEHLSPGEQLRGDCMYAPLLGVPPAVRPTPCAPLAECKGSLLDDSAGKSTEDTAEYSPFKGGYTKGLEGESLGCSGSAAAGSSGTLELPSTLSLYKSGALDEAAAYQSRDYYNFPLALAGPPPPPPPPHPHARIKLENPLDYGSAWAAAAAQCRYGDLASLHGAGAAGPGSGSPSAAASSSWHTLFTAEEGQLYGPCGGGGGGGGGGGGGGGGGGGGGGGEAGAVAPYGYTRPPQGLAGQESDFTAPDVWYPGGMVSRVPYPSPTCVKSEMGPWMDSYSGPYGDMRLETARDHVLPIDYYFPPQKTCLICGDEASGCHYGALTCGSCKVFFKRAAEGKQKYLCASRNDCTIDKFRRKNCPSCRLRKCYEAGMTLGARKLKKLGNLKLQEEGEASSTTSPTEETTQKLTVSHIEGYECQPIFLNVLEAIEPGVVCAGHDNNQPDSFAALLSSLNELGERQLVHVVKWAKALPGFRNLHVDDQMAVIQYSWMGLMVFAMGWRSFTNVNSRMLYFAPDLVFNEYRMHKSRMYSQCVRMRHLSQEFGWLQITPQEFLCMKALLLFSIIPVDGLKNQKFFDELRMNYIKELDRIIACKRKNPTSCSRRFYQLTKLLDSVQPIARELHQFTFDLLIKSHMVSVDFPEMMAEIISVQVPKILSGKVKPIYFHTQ
# Sequence of Nucleoli Translocation, AR (gene 367) (P10275 whole entry, looked up, the tested form may be a part): as the sequence (P10275 whole entry, looked up) above
# Sequence of THRA (gene 7067) (P10827 whole entry, looked up, the tested form may be a part): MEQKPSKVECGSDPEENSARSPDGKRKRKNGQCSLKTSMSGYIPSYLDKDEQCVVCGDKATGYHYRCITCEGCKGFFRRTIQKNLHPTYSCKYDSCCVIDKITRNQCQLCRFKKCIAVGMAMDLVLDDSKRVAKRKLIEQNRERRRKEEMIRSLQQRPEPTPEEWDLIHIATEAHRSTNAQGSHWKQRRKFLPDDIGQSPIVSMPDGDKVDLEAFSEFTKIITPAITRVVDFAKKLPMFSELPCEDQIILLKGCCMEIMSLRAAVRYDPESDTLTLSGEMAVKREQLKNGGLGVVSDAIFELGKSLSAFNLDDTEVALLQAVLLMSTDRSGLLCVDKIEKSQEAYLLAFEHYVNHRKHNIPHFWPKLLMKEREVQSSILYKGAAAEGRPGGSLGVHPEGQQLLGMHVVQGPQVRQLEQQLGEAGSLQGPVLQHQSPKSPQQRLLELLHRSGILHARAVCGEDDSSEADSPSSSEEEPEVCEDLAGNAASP
# Sequence of THRB (gene 7068) (P10828 whole entry, looked up, the tested form may be a part): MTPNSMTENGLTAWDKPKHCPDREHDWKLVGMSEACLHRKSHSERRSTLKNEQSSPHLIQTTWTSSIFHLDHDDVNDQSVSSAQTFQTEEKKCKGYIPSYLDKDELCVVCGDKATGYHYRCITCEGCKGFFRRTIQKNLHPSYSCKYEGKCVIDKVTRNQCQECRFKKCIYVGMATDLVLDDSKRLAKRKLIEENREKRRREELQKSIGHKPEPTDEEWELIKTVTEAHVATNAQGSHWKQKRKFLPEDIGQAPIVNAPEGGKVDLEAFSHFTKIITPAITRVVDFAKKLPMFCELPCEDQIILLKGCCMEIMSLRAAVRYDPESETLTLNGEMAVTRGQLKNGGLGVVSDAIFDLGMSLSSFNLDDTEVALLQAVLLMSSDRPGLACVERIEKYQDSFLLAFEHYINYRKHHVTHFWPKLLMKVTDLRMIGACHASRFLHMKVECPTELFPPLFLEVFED
# Sequence of Retinoic acid receptor RXR-alpha (Homo sapiens) (P19793 whole entry, looked up): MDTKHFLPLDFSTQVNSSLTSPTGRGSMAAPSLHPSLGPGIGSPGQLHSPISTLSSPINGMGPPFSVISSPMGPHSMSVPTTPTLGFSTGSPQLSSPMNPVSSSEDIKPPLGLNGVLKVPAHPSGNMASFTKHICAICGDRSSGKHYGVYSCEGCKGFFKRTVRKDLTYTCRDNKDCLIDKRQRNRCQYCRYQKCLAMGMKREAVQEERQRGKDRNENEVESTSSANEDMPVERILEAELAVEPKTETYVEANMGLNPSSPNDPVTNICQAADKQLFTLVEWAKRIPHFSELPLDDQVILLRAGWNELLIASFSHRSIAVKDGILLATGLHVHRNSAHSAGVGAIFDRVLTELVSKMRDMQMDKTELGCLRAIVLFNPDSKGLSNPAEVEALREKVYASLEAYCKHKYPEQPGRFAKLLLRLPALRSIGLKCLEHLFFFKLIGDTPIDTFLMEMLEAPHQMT
smiles,measurement,setting,value
CCCCCCCCCc1ccc(OCCO)cc1,outcome,[1],inactive
same,outcome,[2],inactive
same,outcome,[3],inactive
same,AC50,[4],75.5 µM (active)
C=CC(=O)OCC(F)(F)C(F)(F)C(F)(F)C(F)(F)C(F)(F)C(F)(F)C(F)(F)C(F)F,AC50,DIO1 (gene 1733),8.44 µM (active)
CC1CCCCC1,outcome,[1],inactive
same,outcome,[2],inactive
same,outcome,[4],inactive
Cc1cccc(C)n1,outcome,[1],inactive
same,outcome,[2],inactive
same,outcome,[4],inactive
C[C@]12CC[C@H]3C(=CCc4cc(O)ccc43)[C@@H]1CCC2=O,outcome,THRA (gene 7067),inactive
same,outcome,THRB (gene 7068),inactive
same,outcome,[5],inactive
same,AC50,[1],0.234 µM (active)
same,outcome,[2],inactive
same,AC50,[3],3.04 µM (active)
same,outcome,[4],inactive
F[Si-2](F)(F)(F)(F)F,outcome,[1],inactive
same,outcome,[2],inactive
same,outcome,[4],inactive
CCN=c1cc2oc3cc(NCC)c(C)cc3c(-c3ccccc3C(=O)OCC)c-2cc1C,AC50,[2],12.9 µM (active)
same,AC50,[3],0.753 µM (active)
same,AC50,[4],13.6 µM (active)
NS(=O)(=O)C(F)(F)C(F)(F)C(F)(F)C(F)(F)C(F)(F)C(F)(F)F,AC50,DIO1 (gene 1733),44.3 µM (active)
O=C1C=CC(=O)N1c1ccccc1,AC50,[1],5.44 µM (active)
same,outcome,[2],inactive
same,AC50,[3],5.34 µM (active)
same,outcome,[4],inactive
CCCCCCCCCCCCCC[P+](CCCC)(CCCC)CCCC,AC50,DIO1 (gene 1733),11.5 µM (active)
same,AC50,[1],5.62 µM (active)
same,outcome,[2],inactive
same,AC50,[3],9.75 µM (active)
same,outcome,[4],inactive
CCCCCCCCCCCCC[N+](C)(C)Cc1ccccc1,AC50,DIO1 (gene 1733),38.7 µM (active)
same,AC50,[1],13.7 µM (active)
same,outcome,[2],inactive
same,AC50,[3],13.7 µM (active)
same,outcome,[4],inactive
CCN=C1C=CC(=C(c2ccc(N(CC)CC)cc2)c2ccc(N(CC)CC)cc2)c2ccccc21,AC50,[1],1.4 µM (active)
same,AC50,[3],4.7 µM (active)
same,outcome,[4],inactive
C=CC(=O)OCC(F)(F)C(F)(F)C(F)(F)COC(=O)C=C,AC50,DIO1 (gene 1733),19.6 µM (active)
O=C(c1ccccc1)c1ccc(O)cc1O,outcome,[6],inactive
same,outcome,THRA (gene 7067),inactive
same,outcome,THRB (gene 7068),inactive
same,outcome,[7],inactive
same,outcome,[5],inactive
CCc1ccc(C)nc1,outcome,[1],inactive
same,outcome,[2],inactive
same,outcome,[3],inactive
same,outcome,[4],inactive
COCCOCCC[Si](C)(O[Si](C)(C)C)O[Si](C)(C)C,outcome,[1],inactive
same,AC50,[2],88.8 µM (active)
same,outcome,[3],inactive
same,outcome,[4],inactive
CCCCCCCC/C=C\CCCCCCCC(=O)N(C)CC(=O)O,AC50,DIO1 (gene 1733),95.4 µM (active)
CCCCCCCC/C=C\CCCCCCCC(=O)OCC(O)CO (stereo not drawn),outcome,[1],inactive
same,outcome,[2],inactive
same,outcome,[3],inactive
same,outcome,[4],inactive
C=C(C)C(=O)OCC(F)(F)C(F)(F)C(F)(F)C(F)F,AC50,DIO1 (gene 1733),25.5 µM (active)
CCCCCCCCn1sc(Cl)c(Cl)c1=O,AC50,DIO1 (gene 1733),0.411 µM (active)

# — PubChem BioAssay (EPA / NIEHS)
